Source: PubChem BioAssay
Platelet DG rel – platelet dense granule release activity | human platelet-rich plasma, SFLLRN dense granule ATP release, luminescence | inhibition, %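 (compounds screened at 7.5 µM in platelet-rich plasma)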 | hit rate 0.22% among 300,000;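 active = mean replicate score, as percent of positive control, at or above 50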
VLA-4 inh – inhibition in a human VLA-4 binding assay; inhibition, % (about 7 µM as worked out from the volumes in the protocol); VLA-4 expressing cells, ligand binding flow cytometry; hit rate 0.2% among 330,000; in the data active = inhibition above about 50%
Target sequence (P13612 whole entry, looked up): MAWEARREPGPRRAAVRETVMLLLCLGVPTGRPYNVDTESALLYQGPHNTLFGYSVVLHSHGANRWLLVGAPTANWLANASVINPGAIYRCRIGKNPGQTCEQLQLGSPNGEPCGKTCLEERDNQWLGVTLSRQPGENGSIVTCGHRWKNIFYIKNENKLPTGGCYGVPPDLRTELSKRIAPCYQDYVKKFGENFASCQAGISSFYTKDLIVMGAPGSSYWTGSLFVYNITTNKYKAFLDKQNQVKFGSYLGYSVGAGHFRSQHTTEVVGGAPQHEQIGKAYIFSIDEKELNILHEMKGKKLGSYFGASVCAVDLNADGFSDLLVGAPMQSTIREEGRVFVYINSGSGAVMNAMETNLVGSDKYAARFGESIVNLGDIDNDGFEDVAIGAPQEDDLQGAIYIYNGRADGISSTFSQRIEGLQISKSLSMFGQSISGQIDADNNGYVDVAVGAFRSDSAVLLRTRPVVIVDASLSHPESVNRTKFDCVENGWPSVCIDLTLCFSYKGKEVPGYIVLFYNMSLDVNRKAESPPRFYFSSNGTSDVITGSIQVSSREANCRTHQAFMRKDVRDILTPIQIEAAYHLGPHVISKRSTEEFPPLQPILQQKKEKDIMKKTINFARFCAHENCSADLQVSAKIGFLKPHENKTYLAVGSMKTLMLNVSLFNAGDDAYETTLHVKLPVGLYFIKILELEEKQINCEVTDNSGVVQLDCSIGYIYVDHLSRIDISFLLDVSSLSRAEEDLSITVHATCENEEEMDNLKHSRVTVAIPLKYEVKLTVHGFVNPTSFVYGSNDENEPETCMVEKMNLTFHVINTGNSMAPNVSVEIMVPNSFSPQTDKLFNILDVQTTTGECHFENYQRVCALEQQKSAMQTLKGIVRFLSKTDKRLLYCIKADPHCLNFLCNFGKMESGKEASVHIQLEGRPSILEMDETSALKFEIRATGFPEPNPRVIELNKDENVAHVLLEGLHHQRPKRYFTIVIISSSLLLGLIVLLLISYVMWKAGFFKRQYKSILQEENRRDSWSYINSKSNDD
CHT allo act – allosterically activates the human high affinity choline transporter; Q9GZV3; CHT-expressing cells, membrane potential dye, choline EC20; active compounds read high; LV-AA mutant CHT in HEK293 cells; B-score at 10 µM; hit rate 0.49% among 310,000; AID 488977;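 active = initial fluorescence not abnormally high and integrated response B-score, plate-corrected, over 3 SD above library mean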
AI-2 QS mod – Vibrio harveyi AI-2 quorum sensing modulation; Vibrio harveyi JMH597 AI-2 luminescence/OD600 ratio, 9 h; active compounds read low; strain lacks LuxN and CqsS sensors; 0 = neutral-control median; activity change, % at 7.5 µM; hit rate 0.4% among 300,000; in the data active = activity change below about -75%, passing the limit was not always enough;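 note: luminescence divided by OD600 gain over 9 h not by final OD600 alone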
HIF activator – HIF pathway transcriptional activation | activation, % at 7.5 µM (by protocol) | AID 1910 | hit rate 0.32% among 300,000 | U2OS HRE-luciferase reporter, luminescence; normalized: DMSO 0%, desferrioxamine 100%;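 active = mean activation of at least 10% of the iron chelator positive control signal, with at least half of replicates also reaching 10%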
CHT inh – human CHT choline transport inhibition; B-score at 10 µM; Q9GZV3; CHT-expressing cells, membrane potential dye, choline response; active compounds read low; hit rate 0.86% among 310,000; AID 488975;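 active = B-score over 3 SD under the library average, and starting fluorescence ratio not unusually high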;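 note: choline stimulus applied at its EC90 after an EC20 pre-addition; B-score computed on integrated fluorescence ratio after choline addition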
VLA-4 allo CP – human VLA-4 allosteric modulation in cherry picked compounds | shares compounds with VLA-4 inh | U937 cells, HUTS-21 LIBS mAb binding, flow cytometry; LDV ligand present at threefold Kd | inhibition, % at 6.7 µM | hit rate 2% among 1,300; in the data active = inhibition above about 40%
Numbers stand for hits; i = inactive; nt = not tested or not shown. Only some compounds are listed: those with a hit (about 2.2% of all), similar ones and a draw of the others.

SMILES	Platelet DG rel	VLA-4 inh	CHT allo act	AI-2 QS mod	HIF activator	CHT inh	VLA-4 allo CP
Cc1ccccc1C(=O)N1CCC(C(=O)Nc2ccccn2)CC1	i	51.4	i	i	i	i	i
COc1ccc(S(=O)(=O)N2CCOCC2)cc1NC(=O)COC(=O)C1COc2ccccc2O1 (centres undefined)	i	i	i	i	i	i	i
Cc1c(C)c2ccc(OCC(=O)N(C)C)c(C)c2oc1=O	i	i	i	i	i	i	nt
CCN(C[C@H]1N[C@@](Cc2ccccc2)(C(=O)OC)[C@H]2C(=O)N(Cc3ccccc3)C(=O)[C@@H]12)S(=O)(=O)c1ccc(-c2ccccc2)cc1	nt	i	nt	nt	nt	nt	i
Cc1c(S(=O)(=O)N(C)C2CCCCC2)c(=O)n(C)c(=O)n1C	i	i	i	i	i	i	nt
CN(CC(=O)Nc1ccc(F)cc1)C(=O)C1CCN(C(=O)Nc2ccccc2)CC1	nt	i	nt	nt	nt	nt	nt
O=C(NC1CCCC1)C1CCN(C(=O)c2ccc(Cl)cc2Cl)CC1	i	i	i	i	i	i	nt
CNC(=O)C(=O)Nc1c(C)cc(C)cc1C	i	i	i	i	i	i	i
CCOC(=O)c1c(NC(=O)C2c3ccccc3Oc3ccccc32)sc(C(=O)N(CC)CC)c1C	i	i	i	i	i	i	i
CC(=O)c1ccc(NC(=O)c2ccc(C)c(S(=O)(=O)N3CCOCC3)c2)cc1	i	i	i	i	i	i	nt
O=C(OCC(=O)N1CCOCC1)c1ccc[nH]c1=O	i	51.9	i	i	i	i	i
COc1ccc(Cl)cc1NS(=O)(=O)N1CCOCC1	i	i	i	i	i	i	nt
O=c1c2ccc(Cl)cc2nc(-c2ccc([N+](=O)[O-])cc2)n1O	i	i	i	i	i	i	nt
COc1ccc(-c2cc(C3CCN(c4ccc(C(C)=O)cc4[N+](=O)[O-])CC3)[nH]n2)cc1	i	59	i	i	i	i	i
CC1CCCN(C(=O)c2ccc3c(c2)OCCO3)C1 (centres undefined)	nt	50	nt	nt	nt	nt	i
N#Cc1c(N)sc(=S)c2c1CCN(Cc1ccccc1)C2	nt	i	i	nt	nt	i	nt
CC(OC(=O)c1ccccc1O)C(=O)Nc1cccc(Cl)c1 (centres undefined)	i	i	i	i	i	i	i
O=C(CCC1CCCC1)c1c(O)c2ccccc2oc1=O	i	i	i	i	i	i	nt
CCN(C[C@H]1N[C@@](Cc2ccccc2)(C(=O)OC)[C@H]2C(=O)N(Cc3ccccc3)C(=O)[C@@H]12)C(=O)c1ccc(F)cc1	nt	i	nt	nt	nt	nt	i
CCCNC(=O)c1ccccc1NC(=O)COc1ccc(OC)cc1	i	nt	i	i	nt	i	i
CCCC(=O)Nc1cccc(Oc2nc(C)cc(C)c2C#N)c1	i	88.9	i	i	i	i	i
N=c1n(CCO)c2ccccc2n1CCOc1ccc(Cl)cc1Cl	i	53.6	i	i	i	i	i
Cc1ccsc1/C=C(\C#N)C(=O)NC1CCS(=O)(=O)C1 (centres undefined)	i	i	i	i	i	i	nt
COc1ccccc1-c1nc2cc(Cl)ccc2c(=O)n1O	i	i	i	i	i	i	nt
O=C(NCc1ccc2c(c1)OCO2)c1ccc2c(c1)OCO2	i	i	i	i	i	i	nt
SMILES	Platelet DG rel	VLA-4 inh	CHT allo act	AI-2 QS mod	HIF activator	CHT inh	VLA-4 allo CP
CC(=O)c1c(C)[nH]c(C(=O)OCC(=O)Nc2sc3c(c2C#N)CCC(C)C3)c1C (centres undefined)	i	i	i	i	i	i	nt
COc1ccc(CC(=O)NNC(=O)CSc2ccc(C)cc2)cc1	i	53.1	i	i	i	i	i
CC(C)NC(=O)Cn1cc(C(=O)C(=O)N2CCOCC2)c2ccccc21	i	i	i	i	i	i	i
O=C(c1cc([N+](=O)[O-])ccc1N1CCOCC1)N1CCN(c2ccc([N+](=O)[O-])cc2)CC1	i	i	i	i	i	i	nt
O=C1CCCN1c1ccc(C(=O)N(Cc2nnc(-c3ccc(Cl)cc3)o2)C2CC2)cc1	i	i	i	i	i	i	nt
COC(=O)Nc1ccc(S(=O)(=O)Nc2ncccn2)cc1	i	i	i	i	i	i	nt
Cc1cc(Cl)ccc1NC(=O)Cn1cncn1	i	53	i	i	i	i	i
CCOc1ncnc2c1[nH]c1ccccc12	i	i	i	i	i	i	i
Cc1ccc(Cl)c2c1NC(=O)C2=O	nt	i	nt	nt	nt	nt	nt
O=C(O)c1ccc2c(=O)n3c(nc2c1)/C(=C/c1ccccc1OC(F)F)CC3	i	i	i	i	i	i	nt
CSc1nc(-c2ccc(Cl)cc2)c(C#N)c(=O)[nH]1	i	i	i	i	i	i	nt
CC(=O)c1sc(N/N=C2\CC3CC2C(C)C3(C)C)nc1C (centres undefined)	i	i	i	i	i	i	nt
N#Cc1c(N2C(=O)Nc3ccccc3N2O)sc2c1CCCC2	i	i	i	i	i	i	nt
O=C(Cn1cc(C(=O)C2CC2)c2ccccc21)NC1CCCC1	i	58.4	i	i	i	i	i
CCOc1ccc(C(=O)CCC(=O)N(CC)CC(=O)Nc2c(F)cccc2F)cc1	i	i	i	i	i	i	nt
Cc1ccc(NC(=O)c2cc(N3C(=O)C=CC3=O)ccc2N2CCOCC2)cc1Cl	i	83	i	i	i	i	52
Clc1ccc(-c2cn(-c3ccc(Cl)cc3)c3[n+]2CCCCC3)cc1	i	i	i	i	i	i	nt
Cc1cc(C)n(C(=O)c2ccc([N+](=O)[O-])cc2Cl)n1	i	i	i	i	i	i	nt
Clc1ccc(CSc2nncn2-c2ccccn2)cc1	i	59.6	i	i	i	i	i
COc1ccc(OCC(O)Cn2c(=N)n(CCN3CCCCC3)c3ccccc32)cc1 (centres undefined)	nt	i	i	nt	nt	i	nt
Cn1c(=N)n(CC(O)c2cccc3ccccc23)c2ccccc21 (centres undefined)	i	51.2	i	i	i	i	i
CCOC(=O)N1CCN(Cc2nc3cc(NC(=O)CC(C)C)ccc3n2CC)CC1	i	51.0	i	i	i	i	i
CC(C(=O)NCC1CCCCC1)N1CCc2ccccc2C1 (centres undefined)	i	i	i	i	i	i	nt
Cc1ccccc1C(=O)Nc1ccccc1C(=O)N1CCC(C)CC1	i	i	i	i	i	i	nt
CCN(C[C@H]1N[C@@](Cc2ccccc2)(C(=O)OC)[C@H]2C(=O)N(C)C(=O)[C@@H]12)C(=O)c1ccc(C)cc1	nt	51.1	nt	nt	nt	nt	i
